This is a sample that favours compounds with a hit; in the whole collection about 21% have one here.
HCV inh = inhibitors of hepatitis C virus infection. Huh7.5.1 HCVcc-Cre infection, luciferase reporter, 44 h. Potency, µM (highest dose often 41.8 µM), inactives show at the highest dose activity change, negative = inhibition, actives largely listed as inhibitors. 340,000 tested, 3.4% active. AID 651820; also: potency is read from the fitted curve at half-maximal effect; % is scaled to controls: 0 for no effect and ±100 for the full control effect
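A cell-based infection assay in which seeded cells (1,000 per well) receive test compound after 4 h, are inoculated with HCVcc-Cre at approximately 0.5 moi, and are incubated 44 h before luminescence detection.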
HCMV inh = inhibitors of human cytomegalovirus | activity change, negative = inhibition, % at 57.5 µM | HFF cells, HCMV-luciferase reporter, 72 h; active compounds read low | AID 1259415 | 410,000 tested, 4.5% active; in the data active = activity change below about -60%; inconclusive = no clear call, values can overlap the other calls; inactive = above about -39%; also: % is scaled to controls: 0 for no effect and ±100 for the full control effect
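Two-dose cell screen: HFF monolayers treated with compounds and infected with luciferase-expressing HCMV at 1 PFU/cell, 72 h at 37C, then lysed for luciferase measurement.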
Pf growth 96h = P. falciparum growth inhibition at 96 hour, primary screen for plastid delayed-death inhibitors; 320,000 tested, 6.9% active; Potency, µM (highest dose often 28.7 µM), for inactives: at the highest dose activity change, negative = inhibition, actives largely listed as inhibitors; P. falciparum luciferase reporter growth, 96 h; AID 504834; also: potency is read from the fitted curve at half-maximal effect; % is scaled to controls: 0 for no effect and ±100 for the full control effect
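Luminescence readout: decreased luciferase signal marks inhibited growth of reporter-expressing P. falciparum in infected red cells (2% hematocrit, 0.05% parasitemia final), exposed to compound two generations (96 h, 37 C, 5% CO2).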
CHX counter = counter-screen hit for Shiga toxin inhibitors, cycloheximide; cell reporter, cycloheximide protein synthesis inhibition counterscreen; AID 2314; max response, %; 300,000 tested, 12% active; in the data active = max response mostly above about 13%, no sharp cut-off; inactive = mostly below about 14%; also: read at 38.3 µM for the half of the compounds with a filed dose; 0% is about no effect
Pf growth 48h = P. falciparum growth inhibition at 48 hours (one generation); P. falciparum luciferase growth in erythrocytes, 48 h; Potency, µM (doses to about 28.7 µM), inactives show top-dose activity change, negative = inhibition, most hits filed as inhibitors; 310,000 tested, 5.9% active; also: potency is read from the fitted curve at half-maximal effect; % is scaled to controls: 0 for no effect and ±100 for the full control effect
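Luciferase-expressing parasites in RBCs, 2% Hct / 0.1% parasitemia final; RPMI 1640 + 0.5% Albumax; 37 C, 5% CO2, one generation; luminescence read-out, lower signal = inhibition.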
Shiga inhibitor = inhibitors of Shiga toxin in Vero cells; inhibition, % at 38.7 µM; Vero cells, Shiga toxin protein synthesis inhibition reporter; 290,000 tested, 9.2% active; in the data active = inhibition mostly above about 28%, no sharp cut-off; inactive = mostly below about 43%; also: 0% is about no effect
Numbers without * were called inactive; u = inconclusive; x = no result given. Unless noted, calls follow the shape of the dose curve; as a rule, active = well fitted inhibition curve with a large enough effect; inconclusive = small, poorly fitted or top-dose-only effect, or another doubt; inactive = no such curve, though single readings can be large or run the other way.

SMILES | HCV inh | HCMV inh | Pf growth 96h | CHX counter | Pf growth 48h | Shiga inhibitor
c1ccc2c(c1)Cc1cc3ccccc3nc1-2 | -6.2% | 138.4 | -129.6% | 25.8* | -93.0% | 62.1*
c1ccc2c(c1)OCCOCCOCCOCCO2 | x | x | x | -6.1 | x | -1.6
Cc1ccc(O)c(-c2cc(C(=O)Nc3ccc(S(=O)(=O)N4CC(C)OC(C)C4)cc3)[nH]n2)c1 (stereo not given) | 11.2µM* | -13.6 | 291.5% | 5.0 | 0.522µM* | -9.4
CCOC(=O)CSCC(=O)N1N=C(c2cccs2)CC1c1ccc(F)cc1 (stereo not given) | -5.0% | u | u | -2.6 | 14.8% | -7.2
O=C(c1cc(C2CC2)nn1-c1ccccc1)N1CCN(S(=O)(=O)c2cccc(F)c2)CC1 | u | 0.0 | u | x | 8.28µM* | x
C1=C[C@@H]2CCN(Cc3ccccc3)Cc3cccc(c32)C1 | 4.6% | 32.3 | 7.38µM* | x | 8.28µM* | x
CSc1ccc(CNC(=O)C2CCC(=O)N(CC3CCCCC3)C2)cc1 (stereo not given) | x | -21.7 | x | x | x | x
CCOc1ccc(NC(=O)Cn2cc(C(=O)c3ccc(CC)cc3)c(=O)c3ccc(C)nc32)cc1 | x | -1.1 | x | x | x | x
CCN(CCn1cccn1)C(=O)CCc1nnc(C2CCCCC2)o1 | 3.7% | 23.4 | -9.2% | 12.4* | -19.5% | 37.5*
Cc1cccn2c(=O)c(C=C(C#N)C#N)c(N3CCN(c4ccccc4)CC3)nc12 | -20.7% | 45.5 | u | -1.4 | u | 4.3
COc1ccc(C(=O)C[n+]2ccccc2/C=N/O)cc1 | -18.1% | 67.5 | u | 19.2* | 25.2% | 56.2
CC(C)(CO)Nc1nc(Nc2ccccc2)nc(Nc2ccccc2)n1 | 10µM* | -10.5 | 7.38µM* | -1.3 | 13.1µM* | -4.9
O=C(CCc1ccc(S(=O)(=O)N2CCOCC2)cc1)Nc1ccc2c(c1)OCCO2 | -11.7% | -19.1 | u | 14.3* | u | 49.0*
CC1CCN(S(=O)(=O)c2cc(C(=O)NCc3ccccc3)n(C)c2)CC1 | x | -80.9* | x | x | x | x
CC(=O)c1c(C)[nH]c(C(=O)OCCCCN2C(=O)c3ccccc3C2=O)c1C | 10µM* | x | 2.7% | 6.9 | u | -20.6
COc1ccc(-c2cc3ccc(O)c(CN4CCCCC4C)c3oc2=O)cc1OC (stereo not given) | x | 10.9 | x | x | x | x
CCOC(=O)c1cccn1C1C(=O)N(Cc2ccc(Cl)nc2)c2ccc(Cl)cc21 (stereo not given) | x | -27.2 | x | x | x | x
COc1ccccc1CNC(=O)C(=O)NCC1CCCO1 (stereo not given) | 5.5% | 17.6 | 5.86µM* | 23.9* | 54.1% | 61.8*
Cc1nc(-c2ccc(F)cc2)sc1CCNC(=O)c1ccccc1C(F)(F)F | x | 9.2 | x | x | x | x
Cc1ccc2nc(=O)c(NNc3ccccc3)cnc2c1 | u | 113.4 | 219.2% | 23.0* | 186.0% | 20.7
COc1ccc(C(O)(CC(C)C)C(CN2CCOCC2)c2ccccc2)cc1 (stereo not given) | -6.4% | -82.7* | u | -3.2 | 11.7µM* | -2.3
Cc1cccc(NC(=O)c2ccccc2[N+](=O)[O-])n1 | 2.1% | 19.5 | 73.5% | 8.5 | 5.2% | -6.6
O=C(COc1ccc2ccccc2c1)Nc1nccs1 | -15.9% | 10.8 | 17.7% | 42.4* | 209.2% | 52.0*
CCCCNS(=O)(=O)c1ccc2nc(-c3cccnc3)cc(C(=O)NCCCOC(C)C)c2c1 | x | -32.1 | x | x | x | x
Cc1ccc(Nc2nc(N3CCOCC3)nc(N3CCOCC3)n2)cc1 | u | -64.5* | u | 14.1* | u | -2.9
CCOC(=O)c1c(NC(=O)C(C)Sc2cn(CCNC(=O)c3c(F)cccc3F)c3ccccc23)sc2c1CCC2 (stereo not given) | x | -14.7 | x | x | x | x
CC1CCN(S(=O)(=O)c2ccc3c(c2)N(CC(=O)N2CCN(c4ccc(Cl)cc4)CC2)C(=O)CO3)CC1 | x | 8.5 | x | x | x | x
